Assay results published in PubChem BioAssay (NCI).
About 83,000 compounds went through this panel and 20% of them were active in at least one assay; those are over-represented in the sample as a whole.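 Percent growth is the endpoint: 0 to 100 indicates growth inhibition (40 means 60% inhibition), 0 means no net growth, and negative values indicate cell death.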 The source made the active and inactive calls. How the source made its calls: active means growth percent below 10; inactive means the rest.

How the values were obtained:
Test in all cases: NCI-60 one-dose screen, 48 h (100 = growth as untreated, 0 = no growth, -100 = all killed)
Conditions in all cases: 10 µM unless noted
RPMI-8226 leukemia = test system: RPMI-8226 leukemia
OVCAR-5 ovarian = test system: OVCAR-5 ovarian
OVCAR-4 ovarian = test system: OVCAR-4 ovarian
SK-OV-3 ovarian = test system: SK-OV-3 ovarian
IGROV1 ovarian = test system: IGROV1 ovarian
OVCAR-3 ovarian = test system: OVCAR-3 ovarian
HS 578T breast = test system: HS 578T breast
NCI/ADR-RES ovarian = test system: NCI/ADR-RES ovarian
OVCAR-8 ovarian = test system: OVCAR-8 ovarian

Measured: growth

COc1ccc(/C=C/c2c(C(=O)/C=C/c3cccs3)c(C)nc3ccccc23)cc1
inactive: RPMI-8226 leukemia 56.6% | OVCAR-5 ovarian 97% | OVCAR-4 ovarian 68.7% | SK-OV-3 ovarian 79.7% | IGROV1 ovarian 46% | OVCAR-3 ovarian 83.6% | HS 578T breast 84.1% | NCI/ADR-RES ovarian 74.1%

COc1ccc(CNC(=O)C(O)C(Cc2ccccc2)NC(=O)c2[nH]c3ccccc3c(=O)c2C)cc1OC (stereo not given)
inactive: RPMI-8226 leukemia 111% | OVCAR-5 ovarian 98.1% | OVCAR-4 ovarian 111% | SK-OV-3 ovarian 103% | IGROV1 ovarian 112% | OVCAR-3 ovarian 111% | HS 578T breast 97.4% | NCI/ADR-RES ovarian 107%

Cc1c2c(c(C)c3c1oc1cc(O)ccc13)C(=O)N(CCN1CCCCC1)C2=O
inactive: RPMI-8226 leukemia 74.6% | OVCAR-5 ovarian 114% | SK-OV-3 ovarian 105% | IGROV1 ovarian 82.8% | OVCAR-3 ovarian 99.1% | HS 578T breast 89.8% | NCI/ADR-RES ovarian 81.7%

CCN(CC)CCCC(C)Nc1c2ccc(Cl)cc2nc2ccc(O)cc12 (stereo not given)
inactive: RPMI-8226 leukemia 21.8% | OVCAR-5 ovarian 74.3% | OVCAR-4 ovarian 24.6% | IGROV1 ovarian 53.8% | OVCAR-3 ovarian 54.8% | HS 578T breast 58% | NCI/ADR-RES ovarian 77.3%

O=C(c1ccccc1)c1c(/C=C/c2ccccc2)nc2ccccc2c1/C=C/c1ccc(Br)cc1
inactive: RPMI-8226 leukemia 104% | OVCAR-5 ovarian 103% | OVCAR-4 ovarian 88% | SK-OV-3 ovarian 96.3% | IGROV1 ovarian 103% | OVCAR-3 ovarian 89.4% | HS 578T breast 91.3% | NCI/ADR-RES ovarian 102%

C[n+]1cc2c3c(ccc2c2ccc4cc5c(cc4c21)OCO5)OCO3
active: OVCAR-8 ovarian -79.5% | OVCAR-5 ovarian -65.5% | IGROV1 ovarian -83.2% | OVCAR-3 ovarian -93.5% | HS 578T breast -2.95% | NCI/ADR-RES ovarian -36.4%

CCOC(=O)c1csc(NC(=O)COc2cccc(/C=C3\Oc4cc(OC)ccc4C3=O)c2)n1
inactive: OVCAR-8 ovarian 74.2% | OVCAR-5 ovarian 130% | OVCAR-4 ovarian 90% | SK-OV-3 ovarian 101% | OVCAR-3 ovarian 78.4% | HS 578T breast 91.3% | NCI/ADR-RES ovarian 79.4%

Cc1nn(-c2ccccc2)c(Cl)c1/C=C(/NC(=O)c1ccccc1)c1nc2ccccc2[nH]1
inactive: OVCAR-8 ovarian 102% | OVCAR-5 ovarian 101% | SK-OV-3 ovarian 95.4% | IGROV1 ovarian 96.8% | OVCAR-3 ovarian 120% | HS 578T breast 115% | NCI/ADR-RES ovarian 101%

NC(N)=NN=C(c1ccccc1)c1ccccc1
inactive: OVCAR-8 ovarian 40% | OVCAR-5 ovarian 79.3% | OVCAR-4 ovarian 71% | IGROV1 ovarian 48.1% | OVCAR-3 ovarian 21.3% | NCI/ADR-RES ovarian 59.3%
active: SK-OV-3 ovarian 5.22%

Cn1ccc2c(c1=O)C(=O)c1nccc3c1c-2nc1ccccc13
active: OVCAR-8 ovarian -58.5% | OVCAR-4 ovarian -44.9% | OVCAR-3 ovarian -96.3%
inactive: OVCAR-5 ovarian 69% | SK-OV-3 ovarian 92.3% | IGROV1 ovarian 44.6% | HS 578T breast 96.8% | NCI/ADR-RES ovarian 41%

COc1cc(C(=O)/C=C/c2c(-c3ccc(F)cc3)nc3sc(C)cn23)cc(OC)c1OC
inactive: OVCAR-8 ovarian 22.5% | OVCAR-5 ovarian 143% | OVCAR-4 ovarian 24.4% | SK-OV-3 ovarian 64.4% | IGROV1 ovarian 84.9% | OVCAR-3 ovarian 16.5% | HS 578T breast 25.4%
active: NCI/ADR-RES ovarian 2.75%

Cn1cc2c(c1)-c1nc(Nc3ccccc3)ncc1CC2
inactive: OVCAR-8 ovarian 79.6% | OVCAR-5 ovarian 60% | OVCAR-4 ovarian 69.3% | IGROV1 ovarian 58.6% | OVCAR-3 ovarian 69.5% | HS 578T breast 78.4% | NCI/ADR-RES ovarian 71.6%

COC(=O)c1ccc(C2Nc3ccc(S(=O)(=O)Nc4ccc(C)c(C)c4)cc3C3OCCC23)cc1 (stereo not given)
inactive: OVCAR-8 ovarian 92% | OVCAR-5 ovarian 95.7% | OVCAR-4 ovarian 82.8% | SK-OV-3 ovarian 92% | IGROV1 ovarian 84.4% | OVCAR-3 ovarian 79.1% | HS 578T breast 100% | NCI/ADR-RES ovarian 88.5%

COC1=CC(=O)C[C@@H](C)[C@]12Oc1c(Cl)c(OC)cc(OC)c1C2=O
inactive: OVCAR-8 ovarian 96.9% | OVCAR-5 ovarian 90.7% | SK-OV-3 ovarian 99.2% | IGROV1 ovarian 89.2% | OVCAR-3 ovarian 99.8% | HS 578T breast 91.5% | NCI/ADR-RES ovarian 75.5%

COc1cc(C2CC(c3cc(OC)c(OCCCOc4ccc(-n5c(/C=C/c6ccccc6)nc6ccccc6c5=O)cc4)c(OC)c3)=NO2)cc(OC)c1OC (stereo not given)
inactive: OVCAR-8 ovarian 104% | OVCAR-5 ovarian 105% | OVCAR-4 ovarian 87% | OVCAR-3 ovarian 118% | HS 578T breast 108% | NCI/ADR-RES ovarian 107%

COc1cc(C(=O)/C=C/c2c(C(F)(F)F)nc3sccn23)cc(OC)c1OC
active: SK-OV-3 ovarian 2.13% | OVCAR-3 ovarian -30.6% | NCI/ADR-RES ovarian -3.02%
inactive: OVCAR-8 ovarian 12.2% | OVCAR-5 ovarian 15.1% | IGROV1 ovarian 23% | HS 578T breast 37.4%

O=c1c2cc(F)ccc2sc2c(Nc3cccnc3)nc3ccccc3c12
inactive: OVCAR-8 ovarian 89.1% | OVCAR-5 ovarian 57.8% | OVCAR-4 ovarian 105% | SK-OV-3 ovarian 93.9% | IGROV1 ovarian 73.7% | OVCAR-3 ovarian 108% | HS 578T breast 74% | NCI/ADR-RES ovarian 90.4%

COc1cc(C(=O)c2cc(C)c3[nH]c4ccc(Cl)cc4c3c2C)cc(OC)c1OC
inactive: OVCAR-5 ovarian 42.3% | OVCAR-4 ovarian 56.4% | SK-OV-3 ovarian 45.7% | HS 578T breast 43.5%
active: IGROV1 ovarian 9.24% | OVCAR-3 ovarian -35.7% | NCI/ADR-RES ovarian 0.863%

CC1OC(O[C@H]2/C=C/C=C/C=C/C=C/C=C/C=C/C=C/[C@H](C)[C@@H](O)[C@@H](C)[C@H](C)OC(=O)CC(O)CC(O)CCC(O)C(O)CC(O)C[C@]3(O)C[C@H](O)C(C(=O)O)C(C2)O3)C(O)[C@H](N)C1O (stereo not given in full)
active: OVCAR-5 ovarian -21% | OVCAR-3 ovarian -42.3% | HS 578T breast -18.7% | NCI/ADR-RES ovarian -29.9%
inactive: OVCAR-8 ovarian 23.8% | SK-OV-3 ovarian 38% | IGROV1 ovarian 16.6%

O=C1/C(=C\c2c[nH]c3ccccc23)c2ccccc2N1c1c(Cl)cccc1Cl
inactive: OVCAR-4 ovarian 25% | SK-OV-3 ovarian 22.7% | IGROV1 ovarian 23.9%
active: OVCAR-8 ovarian 8.34% | OVCAR-5 ovarian -35.9% | OVCAR-3 ovarian -27.8% | HS 578T breast -11.4% | NCI/ADR-RES ovarian -8.2%

O=C1Nc2ccc(F)cc2C12Nc1cc(Cl)ccc1S2 (stereo not given)
inactive: OVCAR-8 ovarian 96.9% | OVCAR-5 ovarian 121% | OVCAR-4 ovarian 77.9% | SK-OV-3 ovarian 83.8% | OVCAR-3 ovarian 82.8% | HS 578T breast 94.4% | NCI/ADR-RES ovarian 93.4%

COc1cc(/C=C/C(=O)c2c(C)nc3ccccc3c2/C=C/c2ccc(C)cc2)cc(OC)c1OC
inactive: OVCAR-8 ovarian 17% | OVCAR-5 ovarian 17.7% | OVCAR-4 ovarian 39.5% | SK-OV-3 ovarian 58.6% | IGROV1 ovarian 21% | OVCAR-3 ovarian 15.6% | HS 578T breast 46.7%
active: NCI/ADR-RES ovarian 9.69%

CCCCc1ccc(Nc2ccc(Nc3ccc(CCCC)cc3S(=O)(=O)O)c3c2C(=O)c2ccccc2C3=O)c(S(=O)(=O)O)c1
inactive: OVCAR-8 ovarian 99.8% | OVCAR-5 ovarian 97.8% | OVCAR-4 ovarian 99.9% | SK-OV-3 ovarian 91.5% | OVCAR-3 ovarian 103% | HS 578T breast 102% | NCI/ADR-RES ovarian 107%
active: IGROV1 ovarian -16.9%

COc1ccc(S(=O)(=O)NCCNc2nccc(-c3c(-c4cccc(F)c4)nc4sccn34)n2)cc1
inactive: OVCAR-8 ovarian 36.6% | OVCAR-5 ovarian 62.9% | OVCAR-4 ovarian 38.9% | SK-OV-3 ovarian 54.3% | IGROV1 ovarian 14.8% | OVCAR-3 ovarian 49.1% | HS 578T breast 31.4% | NCI/ADR-RES ovarian 30.3%

O=C(/C=C/c1cccc(O)c1)c1cccc(-n2cc(-c3ccc4ccccc4c3)[nH]c2=O)c1
active: OVCAR-5 ovarian -42.6% | OVCAR-4 ovarian -76.2% | OVCAR-3 ovarian -73.2% | HS 578T breast -11% | NCI/ADR-RES ovarian -39.3%
inactive: OVCAR-8 ovarian 13.5% | SK-OV-3 ovarian 19.6% | IGROV1 ovarian 85.7%

Cc1ccc(S(=O)(=O)Oc2cc(OS(=O)(=O)c3ccc(C)cc3)cc(OS(=O)(=O)c3ccc(C)cc3)c2)cc1
inactive: OVCAR-8 ovarian 107% | OVCAR-5 ovarian 105% | OVCAR-4 ovarian 93.2% | SK-OV-3 ovarian 101% | OVCAR-3 ovarian 96.3% | HS 578T breast 95.8% | NCI/ADR-RES ovarian 95.6%

COc1cccc(/C=C/C(=O)c2c(C)nc3ccccc3c2/C=C/c2ccc(C)cc2)c1OC
inactive: OVCAR-8 ovarian 49.6% | OVCAR-5 ovarian 67.5% | OVCAR-4 ovarian 56.6% | SK-OV-3 ovarian 84.8% | IGROV1 ovarian 36.4% | OVCAR-3 ovarian 52.4% | HS 578T breast 68.3% | NCI/ADR-RES ovarian 40.6%

COc1ccc(C(=O)/C=C/c2c(C(F)(F)F)nc3sccn23)cc1OC
active: HS 578T breast -5.99% | NCI/ADR-RES ovarian 4.94%
inactive: OVCAR-8 ovarian 18.6% | OVCAR-5 ovarian 44.6% | OVCAR-4 ovarian 25.5% | IGROV1 ovarian 81.9%

Cc1ccc(NS(=O)(=O)c2ccc3c(c2)C2OCCC2C(c2ccc(C(=O)C(C)C)cc2)N3)cc1C (stereo not given)
inactive: OVCAR-8 ovarian 58.1% | OVCAR-5 ovarian 60.6% | OVCAR-4 ovarian 34.6% | IGROV1 ovarian 56.9% | OVCAR-3 ovarian 59.6% | HS 578T breast 81.7% | NCI/ADR-RES ovarian 41.9%

COc1ccccc1N1C(=O)/C(=C/C2=Cc3ccccc3OC2)SC1=S
inactive: OVCAR-8 ovarian 102% | OVCAR-5 ovarian 99.2% | OVCAR-4 ovarian 83.2% | SK-OV-3 ovarian 95.2% | OVCAR-3 ovarian 101% | HS 578T breast 94.6% | NCI/ADR-RES ovarian 109%
